Rows were chosen to be rich in hits. Some 27% of all compounds tested hit in one or more screens of this group.
Cav32 inh = inhibitors of human Cav3.2 T-type calcium channel. O95180. Cav3.2-expressing cells, Fluo-4 calcium fluorescence FDSS; stronger effect = lower value. B-score at 10 µM. 100,000 tested, 4% active. AID 449739;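 active = single-dose well whose peak fluorescence ratio is a statistical outlier from its plate by either plate-standardised score or position-corrected B-score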
CYP2C9 activ = activators of human CYP2C9; 96,000 tested, 1.4% active; P11712; recombinant CYP2C9, luciferin-H conversion, luminescence; stronger effect = higher value; factor 1 = untreated enzyme, 0 = blocked; activation factor at 5 µM;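 active = activation factor of 2 or more for CYP2C9 at a 5 µM dose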;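 also: 0 = sulfaphenazole-blocked wells and 1 = vehicle-only wells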
Target sequence (P11712 whole entry, looked up): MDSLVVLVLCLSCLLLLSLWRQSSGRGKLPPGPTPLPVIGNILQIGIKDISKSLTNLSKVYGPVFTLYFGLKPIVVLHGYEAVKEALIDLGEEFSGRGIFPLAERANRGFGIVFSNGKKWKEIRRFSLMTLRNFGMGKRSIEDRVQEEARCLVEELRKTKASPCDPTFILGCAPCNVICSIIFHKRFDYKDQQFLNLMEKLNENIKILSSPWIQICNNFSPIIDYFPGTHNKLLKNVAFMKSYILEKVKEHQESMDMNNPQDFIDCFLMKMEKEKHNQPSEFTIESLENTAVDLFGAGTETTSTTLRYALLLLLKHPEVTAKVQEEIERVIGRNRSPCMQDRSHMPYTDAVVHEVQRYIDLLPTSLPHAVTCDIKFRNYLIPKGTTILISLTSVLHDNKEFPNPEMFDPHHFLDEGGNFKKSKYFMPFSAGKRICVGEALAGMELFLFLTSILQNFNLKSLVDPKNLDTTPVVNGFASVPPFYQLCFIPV
CYP2C19 activ = activators of human cytochrome P450 2C19; recombinant CYP2C19, luciferin-H EGE luminescence; stronger effect = higher value; 0 = fully inhibited enzyme, 1 = untreated enzyme; AID 1025; 96,000 tested, under 10 active; P33261; activation factor at 5 µM;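 active = activation factor of at least 2 at 5 µM in the primary screen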;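 also: 0 = wells with 2.5 mM tranylcypromine and 1 = vehicle-only wells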
CYP2C9 inhib = inhibitors of human CYP2C9. P11712. CYP2C9 Supersomes, luciferin-H conversion, luminescence. inhibition, % at 5 µM. 96,000 tested, 20% active;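 active = blocking of liver enzyme CYP2C9 beyond about 50% at 5 µM, limit read from the data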
CYP2C19 inhib = human CYP2C19 inhibition; 96,000 tested, 21% active; inhibition, % at 5 µM; AID 778; CYP2C19 Supersomes, luciferin-H EGE luminescence, 30 min;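 active = CYP2C19 inhibition above a set limit at 5 µM in the primary screen, cut at about 50% in these data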;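 also: plate controls were negative control wells for no effect and 2.5 mM tranylcypromine positive control for full effect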
* marks the source's active call; other numbers are inactive results; . = no result given.

SMILES | Cav32 inh | CYP2C9 activ | CYP2C19 activ | CYP2C9 inhib | CYP2C19 inhib
COc1ccc(NC(=O)CSc2nnc(-c3ccccc3C)n2N)cc1OC | 1 | 0.8 | 1 | 20 | -3
O=C(Nc1ccccc1C(=O)N1CCCC1)c1cccc(S(=O)(=O)N2CCCCC2)c1 | 1.3 | 0.8 | 1 | 18 | -2
CC(C)N(C(=O)C(F)(F)F)C(C(=O)NC1CCCCC1)c1ccncc1 (stereo not given) | 0.1 | . | . | . | .
COc1ccc(C2CC(=O)Oc3cc(O)cc(O)c32)cc1 (stereo not given) | 0.37 | . | . | . | .
CCOC(=O)c1ccccc1NC(=O)C1COc2ccccc2O1 (stereo not given) | -3 | 0.7 | 0.1 | 31 | 87*
COc1ccc(C(NC(=O)c2ccco2)c2ccc(OC)c(OC)c2)cc1OC | -1.2 | 0.4 | 0.3 | 61* | 72*
O=C(C1CCC(CNS(=O)(=O)c2cccc3cccnc23)CC1)N1CCc2ccccc21 (stereo not given) | -1.8 | 0.9 | 0.2 | 12 | 80*
Cc1ccccc1OCCNC(=S)Nc1ccccc1 | -2.8 | 0.9 | 0.3 | 9 | 70*
O=C(CCCc1c[nH]c2ccccc12)N1CCOCC1 | 0.52 | 1.3 | 0.3 | -28 | 67*
COc1cc(-c2nc3n(n2)C(c2cccc(OC)c2OC)C2=C(CCCC2=O)N3)cc(OC)c1OC (stereo not given) | 1.7 | 0.9 | 0.8 | 6 | 19
CCOC(=O)C1=C(C)N=C2SC(C(=O)OC)=CC(=O)N2C1c1ccc(F)cc1 (stereo not given) | -1.7 | 0.8 | 0.5 | 18 | 50*
CCc1ccc(NC(=O)CN2CCc3ccccc3C2)cc1 | -3.5 | 0.1 | 0.1 | 90* | 92*
CCOC(=O)C1CCN(C(=O)CSCCSCC(=O)N2CCC(C(=O)OCC)CC2)CC1 | 0.064 | 0.9 | 0.3 | 7 | 73*
CCC1(C)Cc2c(sc3nc(NN)n(C)c(=O)c23)CO1 (stereo not given) | 0.19 | 0.1 | 0 | 94* | 99*
CCOc1ccc(C(=O)O)cn1 | 1.7 | . | . | . | .
CC(C)(C)OC(=O)NCCc1nnc(SCc2ccc(Cl)cc2)o1 | -2.8 | 0.5 | 0.8 | 54* | 25
C=CCN=C(NC#N)SCCc1ccccc1 | 0.06 | 0.5 | 0.1 | 52* | 93*
O=C(C1COc2ccccc2O1)N1CCN(Cc2ccc3c(c2)OCO3)CC1 (stereo not given) | -1 | 1 | 0.9 | 3 | 14
CCOC(=O)COc1ccc(S(=O)(=O)N2CCN(c3ccc(F)cc3)CC2)cc1 | -1.7 | 0.5 | 0.8 | 50* | 22
COCCN(C(=O)CNC(=O)c1ccco1)C(C(=O)NC1CCCC1)c1cccs1 (stereo not given) | -0.27 | . | . | . | .
Cc1ccc(C(=O)N2CCC3(CC2)Oc2ccc(F)cc2C(=O)C32CC(c3ccccc3)=NO2)s1 (stereo not given) | -1.5 | . | . | . | .
COCCn1c(SCC(=O)N2CCN(c3ccccc3)CC2)nc2c(c1=O)SC(C)C2 (stereo not given) | 2.3 | . | . | . | .
CC1CCN(c2ncnc3c2cnn3Cc2ccc(Cl)cc2)CC1 | -2.7 | 0.2 | 0.6 | 76* | 38
Cc1sc(-c2ccncc2)nc1OC(=O)c1ccc(Cl)cc1 | -0.042 | 0.1 | 0.1 | 88* | 90*
Cc1cc(C(=O)Nc2c(F)cc(F)cc2Br)c(C)o1 | 0.52 | 1 | 1 | -2 | 1
SMILES | Cav32 inh | CYP2C9 activ | CYP2C19 activ | CYP2C9 inhib | CYP2C19 inhib
CC(=O)c1ccc2c3c(ccc(O)c13)CC2 | -3.3 | 2.4* | 0.7 | -142 | 32
CC1=C(C)[N+](=O)C2CCCCC2N1[O-] (stereo not given) | 0.87 | 1 | 1.1 | 3 | -10
O=C(O)c1ccccc1NCc1ccncc1 | -1.5 | 0.2 | 1 | 76* | 1
N=C1C(c2ccccc2)=C(O)CN1c1ccc2c(c1)OCO2 | . | 1.1 | 1.1 | -5 | -9
CCO[C@@H]1OC(C(=O)Nc2ccccc2)=C[C@H](C2CC2)[C@H]1CCCO | -0.023 | . | . | . | .
Cc1sc2nc(SCC(=O)NCc3ccco3)n(Cc3ccccc3)c(=O)c2c1C | 0.67 | 0.4 | 1 | 59* | 3
CC(=O)Nc1ccc(S(=O)(=O)c2ccc(N)cc2)cc1 | 0.53 | 1.1 | 0.7 | -6 | 27
Cn1c(SCc2ccccc2)nnc1-c1cnccn1 | -0.17 | 0.9 | 0.8 | 8 | 25
CC1(C)CCCC2=C1CC1C(=O)N(Cc3cccnc3)C(=O)C1C2 (stereo not given) | 0.63 | 0.7 | 0.7 | 32 | 28
CC1CN(C(=O)Nc2ccc3c(c2)OCO3)CC(C)O1 (stereo not given) | 1.3 | 1 | 0.8 | -5 | 19
OC(c1ccc(Cl)cc1)C(O)c1nc2ccccc2[nH]1 (stereo not given) | 0.063 | 1 | 0.2 | 1 | 77*
FC(F)(F)c1cccc(OCCOCCn2cncn2)c1 | 0.063 | 0.7 | 0.1 | 33 | 86*
CCCC(=O)NCCc1ccc(S(N)(=O)=O)cc1 | 0.021 | 0.8 | 1.2 | 17 | -16
CCn1cc(C(=O)N2CCN(c3cccc(Cl)c3)CC2)c2cc(OC)c(OC)cc2c1=O | 0.082 | 0.2 | 0.2 | 80* | 76*
O=C(COc1ccccc1)Nc1ccc(S(=O)(=O)NCc2ccco2)cc1 | -1.4 | 0.5 | 0.8 | 51* | 17
NC(=O)C1(N2CCCCC2)CCN(C(=O)NC2CCCCC2)CC1 | 0.25 | 0.9 | 1 | 13 | 2
COCCn1c(=S)[nH]c2cc(C(=O)N3CCN(c4ccc(F)cc4)CC3)ccc2c1=O | -0.029 | 0.9 | 1 | 12 | 0
COC(=O)c1cc(NC(=O)C2COc3ccccc3O2)cc(C(=O)OC)c1 (stereo not given) | -3.3 | 0.3 | 0.4 | 73* | 63*
C/C(=N\NC(=O)c1ccc(Cl)c(Cl)c1)c1cccc(NC(=O)C(C)C)c1 | -7.1* | 0.9 | 0.9 | 8 | 10
CCOC(=O)N1CCC(n2c(=S)[nH]c3cc(OC)c(OC)cc3c2=O)CC1 | 0.71 | 0.9 | 1 | 12 | 3
Fc1ccc(CN2CCN3CCCC3C2C2CCCCC2)cc1F (stereo not given) | 0.59 | 1 | 0.9 | -1 | 8
O=C(Cn1nnc(-c2ccncc2)n1)NCCc1ccccc1 | -1.7 | 0.3 | 0.3 | 72* | 73*
COc1ccc(C2(C(F)(F)F)NC(=O)N(C)C(=O)N2C)cc1 (stereo not given) | 0.48 | 1 | 0.9 | -4 | 12
CCCCCCOC(=O)C(C#N)c1nc2ccccc2nc1N1CCN(C)CC1 (stereo not given) | -0.67 | 1 | 0.7 | 0 | 30
O=C(CN1CCCCCC1)Nc1ccc(Br)cc1 | 0.002 | 0.9 | 0.1 | 9 | 93*
Cc1cc(C)c2c(=O)[nH]c(SCC(=O)c3ccc(C(C)C)cc3)nc2n1 | -1.1 | 0.5 | 0.9 | 51* | 15
Cc1cccc(NC(=O)N(Cc2nc3ccccc3c(=O)[nH]2)C2CCCC2)c1 | -1 | . | 1 | . | 1
COc1ccc(Cl)cc1C(=O)NNC(=O)c1cccnc1 | 0.047 | 1.4 | 1 | -38 | -3
Cc1ccc(-n2nnnc2SCC(=O)N2CCc3ccccc3C2)cc1 | -1.3 | . | . | . | .

Compound activity (PubChem BioAssay)
